Data taken from PubChem BioAssay (NCATS).
Inconclusive results are not listed. The source made the active and inactive calls. The call rests on the fitted dose curve; in most records, active means well fitted inhibition curve with a large enough effect; inconclusive means small, poorly fitted or top-dose-only effect; inactive means no such curve, though single readings can be large or run the other way.

Biological target: Cytochrome P450 2D6 (Homo sapiens) (UniProt P10635)
Experiment: qHTS Assay for Inhibitors and Substrates of Cytochrome P450 2D6 (AID 891); further: nearly all actives have a fitted effect of over 60% in size
Outline: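 Human CYP2D6 (5 nM) with 30 uM Luciferin-ME EGE (at Km) in 100 mM KPO4, compound preincubated 10 min, then NADPH regeneration system for 60 min at room temperature. Luciferin read by luminescence; normalized to 1.43 uM quinidine.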
Potency means the concentration at half of the fitted maximal effect.

Chain of Cytochrome P450 2D6 (Homo sapiens) (P10635 whole entry, looked up): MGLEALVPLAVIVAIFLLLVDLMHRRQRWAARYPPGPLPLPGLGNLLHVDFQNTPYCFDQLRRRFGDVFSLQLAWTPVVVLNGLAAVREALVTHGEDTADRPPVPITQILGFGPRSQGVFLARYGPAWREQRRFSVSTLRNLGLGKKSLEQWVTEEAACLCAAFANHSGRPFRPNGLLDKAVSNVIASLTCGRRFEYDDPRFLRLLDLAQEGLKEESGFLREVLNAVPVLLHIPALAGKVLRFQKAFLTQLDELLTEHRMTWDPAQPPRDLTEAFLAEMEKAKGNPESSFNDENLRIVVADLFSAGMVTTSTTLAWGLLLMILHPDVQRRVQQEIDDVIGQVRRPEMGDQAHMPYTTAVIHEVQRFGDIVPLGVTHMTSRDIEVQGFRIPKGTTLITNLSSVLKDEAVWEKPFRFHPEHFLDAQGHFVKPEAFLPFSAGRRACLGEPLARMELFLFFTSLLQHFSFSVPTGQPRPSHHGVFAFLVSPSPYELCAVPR

Row | Structure (SMILES) | Potency
1 | CN1CCN(c2ncnc3ccc(-c4ccc5c(c4)OCO5)cc23)CC1 | 0.251 µM (active)
2 | CNc1ccnc(-c2ccccc2OC)n1 | 5.01 µM (active)
3 | COc1ccc(-n2c(=O)c(-c3cccs3)nc3cnc(N(C)C)nc32)cc1 | inactive
4 | CNc1cc(-c2ccccc2CN(C)C)ncn1 | 0.631 µM (active)
5 | CN(C)Cc1ccccc1-c1nc(N(C)C)c2ccccc2n1 | 2.51 µM (active)
6 | Cc1ccccc1-c1ccc2ncnc(NC3CC3)c2c1 | 7.94 µM (active)
7 | CN(C)Cc1ccccc1-c1cc(N(C)Cc2ccco2)ncn1 | 7.94 µM (active)
